Legend:
Experiment in all cases: PBM binding z-score (relative to random genomic background probes); higher = stronger binding; sequences stand for … in GC…GCGATTGACAGCGTAGAATGAAGG
[1] = system: FXR:RXRa (NR concentration 270 nM, RXRa partner concentration 90 nM)
How it was run: (§1)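 Random background probes are the reference for binding z-scores. These scores derive from regression-normalized fluorescence on custom Agilent 4×180K protein-binding microarrays incubated 1 h with ligand-free nuclear receptor dimers. Binding was detected with antibodies against each partner (one per run).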

[2] = system: LXRa:RXRa (NR concentration 270 nM, RXRa partner concentration 90 nM)
How it was run: as §1

[3] = system: LXRa homodimer (NR concentration 270 nM)
How it was run: as §1

[4] = system: LXRb:RXRa (NR concentration 270 nM, RXRa partner concentration 90 nM)
How it was run: as §1

[5] = system: LXRb homodimer (NR concentration 270 nM)
How it was run: as §1

[6] = system: PPARa:RXRa (NR concentration 270 nM, RXRa partner concentration 90 nM)
How it was run: as §1

[7] = system: PPARg:RXRa (NR concentration 180 nM, RXRa partner concentration 90 nM)
How it was run: as §1

[8] = system: PPARg:RXRa 270nM:90nM, anti-RXR (NR concentration 270 nM, RXRa partner concentration 90 nM)
How it was run: as §1

[9] = system: PPARg:RXRa 30nM:10nM, anti-RXR (NR concentration 30 nM, RXRa partner concentration 10 nM)
How it was run: as §1

[10] = system: PPARg:RXRa 90nM:30nM, anti-RXR (NR concentration 90 nM, RXRa partner concentration 30 nM)
How it was run: as §1

Sequence	PBM binding z-score [1]	PBM binding z-score [2]	PBM binding z-score [3]	PBM binding z-score [4]	PBM binding z-score [5]	PBM binding z-score [6]	PBM binding z-score [7]	PBM binding z-score [8]	PBM binding z-score [9]	PBM binding z-score [10]
ATATGTAGGTTACATCCGGGTCATTAAGGCTATG	2.39	4.11	1.5	3.09	0.566	4.35	6.02	5.08	2.66	4.28
ACTAGCAGGCCAAGGTTGGGTCACTCAAACAAAG	-0.0834	-0.151	-0.416	0.203	-1.03	1.39	0.643	1.19	-0.515	0.491
CCTTACGGGTCAAGGTTATAGCTCGGGTGGTACG	5.6	3.71	0.385	3.06	0.274	5.04	4.42	4.35	1.57	3.44
TCTTGTAGACCAACAGGAGGTTAAGAAAGATCGA	-0.287	1.22	0.0855	0.717	-0.453	1.15	0.068	1.3	2.69	1.81
TCGGGTAGGTTAGTCGGGGCATTCAGCCAACATA	0.578	0.368	0.422	1.38	0.98	1.01	-0.189	0.977	1.92	1.22
CAAACTAGGTCAACGGAAGGTCAAAGTCCGCATG	6.1	5.99	5.99	5.09	1.55	5.74	9.03	7.24	5.66	7.49
CCAGACAGGAGAAAGGTAACTCAGTCTGGTACGC	-0.00582	-0.0922	-0.373	-0.0883	-0.51	0.347	0.817	1.46	0.169	0.958
TAGCCTAGGTGATGGGCCAGTATACCACGCGAAC	-0.85	-0.73	-0.59	-0.909	-0.955	-0.386	0.501	0.427	-0.547	-0.0568
GCAAGTTGGTCAGTAAAAGGTCACACACCGGTCG	3.28	4.29	4.58	4.17	0.833	4.62	3.08	4.43	2.58	3.92
CCGACTGGGGCAAGTTTACCATAACGCACAGCCA	-0.129	0.0135	0.16	0.0377	-0.603	0.536	0.987	0.774	-0.288	0.451
ATTGAAAGGTCGAGGTGAGTATAGAGAAAGGGAA	4.46	3.8	0.427	2.93	1.15	4.7	4.5	3.84	1.72	3.01
CGTCAAAGTTCAACTAACGTAACGTAAAGCACGC	6.21	5.98	3.62	4.08	2.43	4.99	4.65	5.21	2.17	4.04
CGTCCAAGGTCATAGGAGGTCCGTGAAGACAGAT	7.45	5.69	0.811	3.99	0.8	5.61	4.52	5.1	1.5	3.67
CGAACTAGGTCAAGGACAGTGCATCTCCGCACGC	3.37	2.49	0.582	1.38	-0.386	4.35	7.23	6.31	3.38	5.86
CCTAGTTGGTTAGGAGGTCACACACCGGATATGA	3.07	3.38	2.02	3.21	0.635	4.02	2.54	3.3	1.25	2.81
CGAACTAGGTCAAGGAAAGTGAATCTCCGCACGC	2.69	1.93	-0.152	1.2	-0.225	4.55	7.18	6.18	3.7	5.66
TCTATTAGTAGAAGGGCAACCGACGAGTCCGTTT	0.288	0.212	0.0189	0.17	-0.103	0.688	0.23	1.93	3.29	2.44
CCTGCTAGGTCATGGTCAGCAAATCTACAGTATG	3.65	2.33	0.105	1.71	-0.273	3.53	2.37	2.74	0.551	1.8
GCTTACGGGTCAAAGGTTATAGGATGAATAGAAT	7.58	5.53	0.854	5.77	0.455	6.89	11.4	9.24	10	10.9

Sequence	PBM binding z-score [1]	PBM binding z-score [2]	PBM binding z-score [3]	PBM binding z-score [4]	PBM binding z-score [5]	PBM binding z-score [6]	PBM binding z-score [7]	PBM binding z-score [8]	PBM binding z-score [9]	PBM binding z-score [10]
TCTAGTAGATCAAGCAGGTTAAGAAAGCCTGAGT	-0.193	-0.025	-0.279	0.194	-0.909	0.517	-0.406	1.3	2.82	1.92
GCAGACAGGTGACACGCAGGTAACTCAGGGTGGC	-0.0725	-0.255	-0.585	-0.69	-1.06	0.614	0.69	-0.241	-0.412	-0.395
GATACAGGGACAGCTAGAGGCCAGAGTATGGAAA	-0.243	-0.821	-0.464	-0.674	-0.57	-0.178	0.636	-0.579	-0.2	-0.369
GGAACGAGGGCAAAGTTTATAGCATCTGTCGACG	1.77	1.29	0.174	1.19	-0.358	4.45	7.54	7.55	7	7.92
AGTCAAAGTCCACTAGGTAACGTAAGATTCAGCT	-0.195	-0.249	-0.162	-0.0956	0.0347	0.0628	0.58	0.278	0.0579	0.146
CCTAGCAGGCCCATCTGGGTCACTCAAGGCTTGA	0.338	0.486	-0.426	0.484	-1.16	1.7	0.158	0.743	-0.909	-0.217
AGAATGAGGTTATACCTAGATCAGGGAAGAAAGT	1.65	1.87	-0.0251	1.31	-0.249	3.15	1.77	1.63	0.532	1.09
CGAACCAGGGCATGAGTTGATAGCAAATGCCGAT	-0.0641	-0.00251	-0.295	-0.304	-1.08	0.552	1.15	1.2	-0.166	0.593
TCATATTGGTAAAAGGTGAAAGTCGGTGTGGTAA	1.65	1.92	0.474	2.06	0.291	3.73	3.98	5.67	5.38	6.18
CGATCTAGGTCAAGGACAGTGAATCTCCGCACGC	3.25	2.07	0.0913	1.3	-0.135	4.43	7.27	5.87	3.68	5.55
CCTCGGGGGACAACAGGAGGTCAGAGCTGCCAGA	2.56	3.46	1.7	3.52	4.28	3.13	1.01	1.67	0.217	1.17
ATCTCTAGGTAAACATAGTTCAGTGAATGCAAAT	0.367	4.22	0.983	1.07	0.728	0.819	1.12	1.07	0.499	0.945
TCTTGTTGGTCACGGAGGTCACACACGACGGGTA	3.76	3.86	3.29	3.62	2.2	4.14	3.58	4.44	3.5	4.07
AGTCAAAGTTCAGGACGAGGTAACGTCAAGCACG	4.26	3.98	1.22	1.77	-0.0254	3.5	4.43	4.98	1.87	4.04
CACACTAGGTCACGAAAGGTCAAAGTCGAATGAC	7.55	8.25	9.12	7.76	3.53	6.67	9.73	8.2	6.53	8.24
CAAACTAGGTCACGAAAGGTGAAAGTCGAATGAC	5.43	5.63	0.891	4.24	0.569	6.05	9.57	7.7	6.24	7.8
TCTGCTAGGTCAACGATGGTCAGCCAATCTGCTA	3.5	2.9	-0.0342	1.57	-0.0158	3.17	2.73	3.17	1.79	2.48
GCGAATGGGGCATCAGCAGGTTACCATAACTTAA	-0.164	-0.221	-0.232	0.924	-0.446	0.796	0.281	-0.0121	-0.215	-0.384
TCGAGTCGGTTACCAATGGGGCATTCAGCTTTCT	-0.293	-0.101	-0.421	0.26	-0.784	0.0956	-0.641	0.163	0.773	0.526
